Experimental data from ChEMBL document CHEMBL1157539, “Thousands of chemical starting points for antimalarial lead identification” (Nature, 2010).

Columns and labels:
Format in all cases: functional
Plasmodium falciparum [1] = assay: GSK_TCMDC: Inhibition of Plasmodium falciparum 3D7 in whole red blood cells, using parasite LDH activity as an index of growth. Test compounds present at 2uM
Plasmodium falciparum [2] = assay: GSK_TCMDC: Inhibition of Plasmodium falciparum Dd2 in whole red blood cells, using parasite LDH activity as an index of growth. Test compounds present at 2uM
HepG2 = assay: GSK_TCMDC: Percent inhibition of human HepG2 cell line. Test compounds present at 10uM.

Structure (SMILES) | Inhibition (Plasmodium falciparum [1]) [%] | Inhibition (Plasmodium falciparum [2]) [%] | Inhibition (HepG2) [%]
COc1ccc2nccc([C@@H](O)CN3CCC(NC(=O)/C=C/c4cccc(C)c4)CC3)c2c1 | 84 | 28 | 16
CCc1cc2c(=O)c(-c3nc(C)cs3)c(N)oc2c(CN2CCCCC2)c1O | 99 | 97 | 0
O=C(/C=C/c1ccc(Cl)c(Cl)c1)NCCCCCCN1CCCN(C(=O)Nc2ccc(C(F)(F)F)cc2)CC1 | 100 | 25 | 47
COCCN(C)c1ccc(C(=O)Nc2ccccc2)cc1NS(=O)(=O)Cc1ccccc1.O=C(O)C(F)(F)F | 92 | 47 | 2
Nc1nc(F)nc2nc[nH]c12 | 89 | 25 | 78
c1ccc(-c2nc(NCCCn3ccnc3)cc(-c3ccncc3)n2)cc1 | 100 | 100 | 42
O=S(=O)(Nc1cccc(CCN2CCC(N3CCCCC3)CC2)c1)c1ccc2c(c1)OCCO2 | 91 | 5 | 8
C[C@H](Nc1nc(C(Oc2ccccc2)c2ccccc2)nc2[nH]ncc12)c1ccccc1 (stereo partly specified) | 100 | 56 | 15
CN1CCN(CCCNCc2cccc(Nc3nccc(Nc4ccc(Oc5ccccc5)cc4)n3)c2)CC1 | 100 | 80 | 97
O=C(Nc1ccc(OC2CCN(Cc3ccsc3)C2)c(Cl)c1)c1ccco1.O=C(O)C(F)(F)F (stereo unspecified) | 93 | 96 | 0
COc1cc(NC(=O)Nc2ccnc3ccccc23)cc(OC)c1.Cl | 98 | 34 | 11
CC1CN(Cc2csc(Nc3ccccc3)n2)CC(C)O1 (stereo unspecified) | 91 | 81 | 4
CCOC(=O)c1ccc(-c2cnoc2-c2cc(CC)c(OC)cc2O)o1 | 100 | 97 | 12
COC(=O)Nc1cc(C(F)(F)F)ccc1N1CCCC(NS(=O)(=O)c2ccc(C(C)(C)C)cc2)C1 (stereo unspecified) | 97 | 90 | 0
Cl.O=c1cc(NCCCNCc2scc3c(Cl)cc(C(F)(F)F)nc23)[nH]c2ccccc12 | 99 | 21 | 9
Br.CC1(C)NC(N)=NC(=N)N1OCCCOc1cc(Cl)cc(Cl)c1 | 95 | 97 | 62
Cc1cccc(C(=O)Nc2ccnc(N3CCC(N(C)Cc4cccc(O)c4)CC3)c2)c1.O=C(O)C(F)(F)F | 95 | 41 | 7
Cn1cnc2c(Nc3ccncc3)nc(-c3ccc4c(c3)OCO4)nc21.O=C(O)C(F)(F)F | 96 | 2 | 19
Cc1ccc2nc3c(cc(C(=O)NCc4ccccc4)c(=N)n3CCCn3ccnc3)c(=O)n2c1 | 93 | 0 | 10
CN1CCN(c2nc(NCCc3ccc(O)cc3)nc(NCc3ccccc3-c3ccc(C(F)(F)F)cc3)n2)CC1 | 90 | 82 | 35
CC(C)(C)c1ccc(NC(=O)c2ccc(CN3CCCN(Cc4ccc(F)cc4)CC3)cc2)cc1.O=C(O)C(F)(F)F | 87 | 7 | 55

Structure (SMILES) | Inhibition (Plasmodium falciparum [1]) [%] | Inhibition (Plasmodium falciparum [2]) [%] | Inhibition (HepG2) [%]
CCNc1cc(C)nc(Nc2ccc(NC(=O)c3ccccc3)cc2)n1 | 100 | 63 | 41
Cc1cc(-c2cccc3c(C(=O)N4CCc5cc6nccc(N7CCCN(C)CC7)c6cc54)cccc23)cc(C)n1.Cl | 100 | 100 | 17
CCOCCCNc1nc2cc(OC)c(OC)cc2c2nc(-c3ccccc3)nn12 | 96 | 98 | 10
CC1(C)N=C(N)N=C(NOCCCCCCONC2=NC(N)=NC(C)(C)N2)N1 | 95 | 98 | 34
COc1ccc(Nc2ncc3c(-c4cccc(NC(=O)c5ccc(N)cc5)c4)c[nH]c3n2)cc1OC | 84 | 31 | 83
COc1ccc(CCNc2nc(N)c3cc(OC)c(OC)cc3n2)cc1.Cl | 100 | 1 | 16
CS(=O)(=O)c1ccccc1CNC(=O)c1ccc(-c2ccc(-c3nc4cc(C(F)(F)F)ccc4[nH]3)s2)cc1 | 96 | 76 | 90
CCCC(CNCc1cccc(OC(F)(F)F)c1)CNc1cc(=O)c2ccccc2[nH]1 (stereo unspecified) | 100 | 95 | 0
Cc1ccc(C(=O)Nc2ccc(F)c(F)c2F)cc1S(=O)(=O)N1CCCCC1 | 92 | 69 | 3
COc1ccc2c(=NN=Cc3cccnc3)cc(C)[nH]c2c1 | 85 | 12 | 0
CN1CCN(CCCN(Cc2cccc(-c3ccc(CNCc4ccc5c(c4)OCO5)cc3)c2)C(=O)CCC2CCCC2)CC1.O=C(O)C(F)(F)F | 98 | 84 | 91
CN(C)C(CNc1ncnc2cc(Cl)ccc12)Cc1ccccc1 (stereo unspecified) | 96 | 88 | 13
CCCCCN1CCC(NC(=O)c2ccc(C(=O)Nc3ccc(C(C)C)cc3)cc2)CC1.O=C(O)C(F)(F)F | 98 | 9 | 41
COc1ccc2nccc(NCC3(O)CCC(NCc4cc5c(cn4)OCCO5)CC3)c2n1.Cl (stereo unspecified) | 99 | 23 | 15
CC[C@H](C)CNC(=O)c1cncc(-c2ccc(CNC3Cc4ccccc4C3)cc2)c1.O=C(O)C(F)(F)F | 100 | 95 | 14
COc1ccc(NC(=O)[C@H](CC(C)C)Nc2cc(C)nc(NCCOc3ccccc3)n2)cc1.O=C(O)C(F)(F)F | 100 | 65 | 0
O=C(C=Cc1ccc(Cl)c(Cl)c1)NCCCCCN1CCC(CCNS(=O)(=O)c2ccc(F)cc2)CC1 | 88 | 0 | 36
COCc1nc(N)nc(N)c1-c1ccc(Cl)c(Cl)c1 | 84 | 1 | 4
CC1CCCCC1N(C)C1CCN(CCCNC(=O)C=Cc2cccc(C(F)(F)F)c2)CC1 (stereo unspecified) | 100 | 17 | 47
CC(C)(C)CC(C)(C)c1ccc(O)c(CNC2CCCCC2)c1.Cl | 98 | 99 | 92
O=C(Nc1cccc(C(F)(F)F)c1)c1ccc(S(=O)(=O)NC2CCN(CC3CCCCC3)C2)cc1.O=C(O)C(F)(F)F (stereo unspecified) | 92 | 0 | 16

Structure (SMILES) | Inhibition (Plasmodium falciparum [1]) [%] | Inhibition (Plasmodium falciparum [2]) [%] | Inhibition (HepG2) [%]
O=C(NCCCCN1CCC(c2ccc3c(c2OCC2COCO2)CCCC3)CC1)c1ccc(-c2ccc(C(F)(F)F)cc2)cc1 (stereo unspecified) | 99 | 45 | 91
O=C(O)C(F)(F)F.c1cnc2ccc(NCc3ccc(-c4ccc(CNC5CCCC5)cc4)cc3)cc2c1 | 97 | 21 | 27
Br.Oc1ccc2nc(N3CCNCC3)nc(NCCCc3ccccc3)c2c1 | 100 | 0 | 14
O=C(O)C(F)(F)F.c1ccc2[nH]c(-c3ccc(-c4ccc(CNCCc5ccncc5)cc4)s3)nc2c1 | 100 | 98 | 28
Cc1cc(F)ccc1-c1nc(NCC(O)CNCCc2ccccc2)nc2c1ccc(=O)n2-c1c(F)cccc1F.O=C(O)C(F)(F)F (stereo unspecified) | 100 | 100 | 25
Cc1c2c(nn1-c1ccccc1)C(c1ccccc1)N(c1ccccc1)C2=O (stereo unspecified) | 92 | 96 | 42
CN1CCC(Oc2ccc(NC(=O)c3ccc4c(=O)n(Cc5ccccc5)cnc4c3)cc2Cl)CC1 | 95 | 20 | 23
O=C(/C=C/c1ccc(Cl)c(Cl)c1)NCC1CCN(Cc2ccc(O)cc2)CC1.O=C(O)C(F)(F)F | 98 | 0 | 4
Cc1cccc(CNc2nc(C)cc(N[C@@H](Cc3ccccc3)C(=O)NCCc3ccccc3)n2)c1.O=C(O)C(F)(F)F | 99 | 85 | 24
COc1ccc(CCN(C)CCCOc2ccc(NC(=O)c3cccc4c(=O)c5ccccc5[nH]c34)cc2)cc1OC | 94 | 45 | 80
Cc1cc(F)ccc1Nc1nc(N(C)c2ccccc2)c2cc(OCCN(C)C)ccc2n1 | 94 | 55 | 37
Cc1nc(-c2ccc(-c3ccc(C(=O)Nc4ccc(I)c(OCC5CCCN5C)c4)cc3)c(C)c2)no1.Cl (stereo unspecified) | 97 | 39 | 100
COc1cc(C(C)C)ccc1N1CCN(CCCCNC(=O)c2ccc(NC(=O)c3ccc(Cl)cc3)cc2)CC1 | 98 | 81 | 25
O=C(Nc1ccc2oc(-c3ccc(Cl)cc3Cl)nc2c1)c1ccc([N+](=O)[O-])o1 | 95 | 78 | 39
O=C(/C=C/c1ccc(Cl)c(Cl)c1)NCCCCCN1CCC(NC(=O)Nc2ccc(Cl)cc2Cl)CC1 | 91 | 33 | 96
Cc1[nH]c(C)c([N+](=O)[O-])c(=O)c1-c1ccc(Oc2ccccc2)cc1 | 98 | 97 | 11
O=C(NCc1cccc(F)c1)Nc1cccc(-c2ccc(-c3nc4cc(F)ccc4[nH]3)cc2)c1 | 84 | 0 | 46
Cl.Nc1c2c(nc3ccc(NC(=O)c4ccc([N+](=O)[O-])cc4)cc13)CCCC2 | 100 | 72 | 19
Cc1c(C)n(C2CCCCC2)c2ncnc(OC3CCN(CC(=O)N4CCCC4)CC3)c12 | 95 | 59 | 31
O=C(Nc1cccc(-c2ccc(-c3nc4cc(F)ccc4[nH]3)cc2)c1)Nc1ccc(Cl)c(Cl)c1 | 100 | 49 | 79
